Laboratory results as given in PubChem BioAssay (EPA / NIEHS).
Inconclusive results are not listed. A structure can be active in one record and inactive in another. The source made the active and inactive calls. Rule for the calls, unless noted: active = hit-call score of the fitted dose curve at least 0.9, where 1 is the maximum; inactive = score below 0.9.

Assays:
[1] = molecular target: Hypoxia-inducible factor 1-alpha (Homo sapiens) (UniProt Q16665); assay: ATG_HIF1a_CIS: Attagene CIS-FACTORIAL HepG2 Assay for human Hypoxia Inducible Factor 1 (HIF1A) (AID 2282951); details: HepG2 Attagene cis-factorial HIF1a reporter transcription; actives raise or lower the signal
Summary of the method: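 HepG2 cells transiently transfected with multiple cis-regulated reporter transcription units measure endogenous transcription factor activity. After 24 h exposure, reporter mRNA is quantified by RT-PCR with 6-FAM labelling, HpaI digestion and capillary electrophoresis. Bidirectional fitting against DMSO.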

[2] = molecular target: Hepatocyte nuclear factor 6 (Homo sapiens) (UniProt Q9UBC0); assay: ATG_HNF6_CIS: Attagene CIS-FACTORIAL HepG2 Assay for human Hepatocyte Nuclear Factor 6 (HNF6) (AID 2282952); details: HepG2 Attagene cis-factorial HNF6 reporter transcription; actives raise or lower the signal
Summary of the method: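 Reporter mRNA induction or loss in HepG2 after 24 h exposure; transient cis-MRTU transfection; fragments quantified by capillary electrophoresis; bidirectional analysis, DMSO as negative control.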

[3] = molecular target: Heat shock factor protein 1 (Homo sapiens) (UniProt Q00613); assay: ATG_HSE_CIS: Attagene CIS-FACTORIAL HepG2 Assay for human Heat Shock Transcription Factor 1 (HSE) (AID 2282953); details: HepG2 HSE cis-reporter, Attagene RNA transcription; actives raise or lower the signal
Summary of the method: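 Reporter mRNA induction in HepG2 is measured 24 h after dosing, using transiently transfected multiplexed cis-regulated reporter units. Signal comes from capillary electrophoresis of labelled RT-PCR products, with DMSO as negative control.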

[4] = ATG_MRE_CIS: Attagene CIS-FACTORIAL HepG2 Assay for human Metal Responsive Element (MRE) (AID 2282954); details: HepG2 MRE cis-reporter transcription, Attagene multiplex; actives raise or lower the signal
Summary of the method: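 HepG2 cells transiently transfected with multiple cis-element reporter units measure endogenous MTF1-driven transcription. After 24 h compound exposure, reporter mRNA is quantified by RT-PCR with 6-FAM labelling, HpaI digestion and capillary electrophoresis; bidirectional fits versus DMSO.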

[5] = molecular target: Paired box protein Pax-6 (Homo sapiens) (UniProt P26367); assay: ATG_Pax6_CIS: Attagene CIS-FACTORIAL HepG2 Assay for human Paired Box 6 (PAX6) (AID 2282956); details: HepG2 CIS-FACTORIAL PAX6 reporter transcription, RNA readout; actives raise or lower the signal
Summary of the method: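 After twenty-four hours of chemical exposure, transfected HepG2 cells are harvested for RNA. Cis-promoter reporter transcripts are amplified, fluorescently labelled and sized by capillary electrophoresis, with gain and loss of signal scored against DMSO.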

[6] = ATG_PXRE_CIS: Attagene CIS-FACTORIAL HepG2 Assay for human Pregnane X Receptor Element (PXRE) (AID 2282957); details: HepG2 Attagene CIS-FACTORIAL PXRE reporter, mRNA; actives raise or lower the signal
Summary of the method: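 Transiently transfected HepG2 cells were dosed and incubated for 24 h. RNA was then isolated, DNase-treated, reverse-transcribed and reporter sequences amplified. Labeled, HpaI-digested fragments were quantified by capillary electrophoresis against DMSO.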

[7] = ATG_Sox_CIS: Attagene CIS-FACTORIAL HepG2 Assay for human SRY-box transcription factor (SOX) (AID 2282960); details: HepG2 Attagene cis-factorial SOX reporter, mRNA; actives raise or lower the signal
Summary of the method: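 HepG2 cells transiently transfected with multiple cis-regulated reporter units, then dosed for 24 h. Reporter mRNA quantified by RT-PCR, fluorescent labelling, HpaI digestion and capillary electrophoresis; bidirectional fit versus DMSO.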

[8] = molecular target: Transcription factor Sp1 (Homo sapiens) (UniProt P08047); assay: ATG_Sp1_CIS: Attagene CIS-FACTORIAL HepG2 Assay for human Specificity Protein 1 (Sp1) (AID 2282961); details: HepG2 Sp1 cis-reporter transcription, actives raise or lower the signal
Summary of the method: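 HepG2 cells transiently transfected with multiplexed cis-regulated reporter constructs, chemical exposure 24 h. Reporter mRNA quantified by RT-PCR with capillary electrophoresis; bidirectional fit relative to DMSO.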

[9] = ATG_SREBP_CIS: Attagene CIS-FACTORIAL HepG2 Assay for human Sterol Regulatory Element Binding (SREBP) (AID 2282962); details: HepG2 Attagene cis-factorial SREBP reporter, mRNA; actives raise or lower the signal
Summary of the method: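 Twenty-four hours after chemical dosing of transfected HepG2 cultures, reporter RNA was converted to cDNA, amplified, end-labelled with 6-FAM and resolved by capillary electrophoresis. Responses were fitted relative to DMSO.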

[10] = molecular target: Signal transducer and activator of transcription 3 (Homo sapiens) (UniProt P40763); assay: ATG_STAT3_CIS: Attagene CIS-FACTORIAL HepG2 Assay for human Signal Transducer and Activator of Transcription 3 (STAT3) (AID 2282963); details: HepG2, Attagene cis-factorial STAT3 reporter transcription; actives raise or lower the signal
Summary of the method: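 HepG2 cells transiently transfected with cis-element-driven multiple reporter transcription units; after 24 h chemical exposure, reporter mRNA measured by RT-PCR, 6-FAM primer-extension labelling, HpaI digestion and capillary electrophoresis. Bidirectional fitting versus DMSO baseline.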

[11] = ATG_TA_CIS: Attagene CIS-FACTORIAL HepG2 Assay for human TA Basal Promoter (AID 2282964); details: HepG2 Attagene CIS-factorial TA basal promoter reporter; actives raise or lower the signal
Summary of the method: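 Cis-factorial format in HepG2: reporters report endogenous factors, not chimeric Gal4 fusions. After 24 h treatment, reporter transcripts were measured by RT-PCR-capillary electrophoresis fluorescence, analysed bidirectionally versus DMSO.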

[12] = ATG_TCF_b_cat_CIS: Attagene CIS-FACTORIAL HepG2 Assay for human T-Cell-Factor with beta-catenin (TCF/b-cat) (AID 2282965); details: HepG2 TCF/beta-catenin cis-reporter transcription, actives raise or lower the signal
Summary of the method: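 HepG2 cells transiently transfected with multiple cis-promoter-regulated reporter transcription units, so endogenous transcription factor activity is measured. Reporter mRNA read 24 hours after dosing by RT-PCR, fluorescent labelling and capillary electrophoresis; bidirectional fitting against DMSO.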

[13] = ATG_TAL_CIS: Attagene CIS-FACTORIAL HepG2 Assay for human TAL Basal Promoter (AID 2282966); details: HepG2 Attagene cis-factorial TAL promoter reporter; actives raise or lower the signal;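 note: background control endpoint measuring basal TAL promoter reporter mRNA not a specific factor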
Summary of the method: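 Readout: reporter mRNA, fluorescence by CE. System: HepG2, transient multi-reporter transfection, endogenous TF activity. Exposure: 24 h. Analysis: bidirectional, DMSO-normalized; background control.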

[14] = ATG_TGFb_CIS: Attagene CIS-FACTORIAL HepG2 Assay for human Transforming Growth Factor (TGF) (AID 2282967); details: HepG2 Attagene CIS TGFb reporter, mRNA transcription; actives raise or lower the signal
Summary of the method: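 Multiplexed cis-reporter HepG2 system, 24 h treatment; mRNA induction read by fluorescence after RT-PCR and CE; DMSO negative control, bidirectional curve fitting.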

[15] = ATG_PPRE_CIS: Attagene CIS-FACTORIAL HepG2 Assay for human Peroxisome Proliferator-activated Response Element (PPRE) (AID 2282958); details: HepG2 PPRE cis-element reporter, Attagene transcription factor profiling; actives raise or lower the signal
Summary of the method: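 HepG2 cells are transiently transfected with multiplexed cis-promoter reporter units to report endogenous PPAR activity. After 24 h dosing, reporter mRNA is read by RT-PCR and capillary electrophoresis. Fitting is bidirectional against DMSO.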

[16] = ATG_RORE_CIS: Attagene CIS-FACTORIAL HepG2 Assay for human RAR-related Orphan Receptor Element (RORE) (AID 2282959); details: HepG2 Attagene cis-factorial RORE reporter, mRNA; actives raise or lower the signal
Summary of the method: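 HepG2 cells carrying transiently transfected cis-regulated reporter units; RORE-driven reporter mRNA quantified 24 h post-dosing by RT-PCR, 6-FAM primer extension, HpaI digestion and capillary electrophoresis. Bidirectional fit versus DMSO.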

[17] = ATG_VDRE_CIS: Attagene CIS-FACTORIAL HepG2 Assay for human Vitamin D Receptor Element (VDRE) (AID 2282968); details: HepG2 VDRE cis-reporter transcription, actives raise or lower the signal
Summary of the method: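 HepG2 cells transiently transfected with cis-element reporter units, dosed 24 h; reporter mRNA measured by RT-PCR, 6-FAM labeling, HpaI digestion and capillary electrophoresis. Activity fitted bidirectionally against DMSO baseline.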

[18] = molecular target: Estrogen receptor (Homo sapiens) (UniProt P03372); assay: ATG_ERa_TRANS: Attagene TRANS-FACTORIAL HepG2 Assay for human Estrogen Receptor alpha (ERa) (AID 2282970; active = hit-call score of the fitted dose curve at least 0.9, where 1 is the maximum); details: HepG2 Attagene TRANS ERa GAL4 reporter, mRNA
Summary of the method: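 Transactivation via ERa-Gal4 chimera in HepG2; 24 hour incubation; reporter mRNA detected by fluorescence RT-PCR and capillary electrophoresis.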

[19] = ATG_PBREM_CIS: Attagene CIS-FACTORIAL HepG2 Assay for human Phenobarbital-responsive Enhancer Module (PBREM) (AID 2282955); details: HepG2 PBREM cis-reporter, Attagene multiplexed transcription; actives raise or lower the signal
Summary of the method: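 HepG2 cells transiently transfected with multiple cis-regulated reporter units measure endogenous transcription factor activity; 24 h compound exposure. Reporter mRNA quantified by RT-PCR, fluorescent labelling, HpaI digestion and capillary electrophoresis; bidirectional fit versus DMSO.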

[20] = molecular target: Nuclear receptor subfamily 1 group I member 3 (Homo sapiens) (UniProt Q14994); assay: ATG_CAR_TRANS: Attagene TRANS-FACTORIAL HepG2 Assay for human Constitutive Androstane Receptor (CAR) (AID 2282969; active = hit-call score of the fitted dose curve at least 0.9, where 1 is the maximum;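 note: activators raise reporter mRNA above DMSO so AC50 marks induction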); details: HepG2 Attagene TRANS-FACTORIAL CAR reporter
Summary of the method: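 HepG2 cells transiently transfected with multiplexed GAL4-UAS reporter units expressing chimeric NR-Gal4 proteins; compound exposure 24 h. Reporter mRNA measured by RT-PCR, 6-FAM labelling, HpaI digestion and capillary electrophoresis; gain-of-signal fitted against DMSO baseline.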

Hypoxia-inducible factor 1-alpha (Homo sapiens), sequence (Q16665 whole entry, looked up): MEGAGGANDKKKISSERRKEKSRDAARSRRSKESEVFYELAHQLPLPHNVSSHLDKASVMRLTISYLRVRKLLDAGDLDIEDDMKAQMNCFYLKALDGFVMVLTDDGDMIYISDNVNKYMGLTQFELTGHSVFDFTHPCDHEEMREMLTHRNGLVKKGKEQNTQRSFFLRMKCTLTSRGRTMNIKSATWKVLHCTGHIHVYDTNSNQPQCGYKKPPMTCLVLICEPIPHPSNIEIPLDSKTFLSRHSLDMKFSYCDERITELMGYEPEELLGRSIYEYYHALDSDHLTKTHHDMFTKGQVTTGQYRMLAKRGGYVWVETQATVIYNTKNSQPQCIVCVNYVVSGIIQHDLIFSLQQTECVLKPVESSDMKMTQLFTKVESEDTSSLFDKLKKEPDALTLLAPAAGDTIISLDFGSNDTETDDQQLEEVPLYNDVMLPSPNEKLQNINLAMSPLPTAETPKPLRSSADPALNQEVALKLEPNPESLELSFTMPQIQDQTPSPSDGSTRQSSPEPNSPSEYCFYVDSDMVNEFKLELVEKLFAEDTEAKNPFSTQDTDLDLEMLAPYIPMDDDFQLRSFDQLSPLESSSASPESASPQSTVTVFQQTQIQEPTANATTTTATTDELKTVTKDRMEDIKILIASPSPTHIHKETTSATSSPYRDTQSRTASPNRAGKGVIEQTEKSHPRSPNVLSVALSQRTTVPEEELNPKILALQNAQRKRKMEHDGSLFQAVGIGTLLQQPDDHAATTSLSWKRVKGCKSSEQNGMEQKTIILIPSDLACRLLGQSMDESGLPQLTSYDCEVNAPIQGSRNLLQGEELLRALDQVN
Paired box protein Pax-6 (Homo sapiens), sequence (P26367 whole entry, looked up): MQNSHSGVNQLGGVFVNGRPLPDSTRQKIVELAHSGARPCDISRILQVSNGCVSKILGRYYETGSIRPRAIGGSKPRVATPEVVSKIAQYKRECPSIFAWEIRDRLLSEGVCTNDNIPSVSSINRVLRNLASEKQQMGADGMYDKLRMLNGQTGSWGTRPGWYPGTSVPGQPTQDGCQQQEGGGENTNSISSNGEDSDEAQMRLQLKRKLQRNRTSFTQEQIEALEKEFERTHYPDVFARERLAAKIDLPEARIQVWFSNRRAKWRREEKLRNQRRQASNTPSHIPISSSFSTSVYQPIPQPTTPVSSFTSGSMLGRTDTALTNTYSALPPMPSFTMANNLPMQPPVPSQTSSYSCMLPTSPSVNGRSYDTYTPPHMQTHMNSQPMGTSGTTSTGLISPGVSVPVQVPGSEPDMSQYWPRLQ
Heat shock factor protein 1 (Homo sapiens), sequence (Q00613 whole entry, looked up): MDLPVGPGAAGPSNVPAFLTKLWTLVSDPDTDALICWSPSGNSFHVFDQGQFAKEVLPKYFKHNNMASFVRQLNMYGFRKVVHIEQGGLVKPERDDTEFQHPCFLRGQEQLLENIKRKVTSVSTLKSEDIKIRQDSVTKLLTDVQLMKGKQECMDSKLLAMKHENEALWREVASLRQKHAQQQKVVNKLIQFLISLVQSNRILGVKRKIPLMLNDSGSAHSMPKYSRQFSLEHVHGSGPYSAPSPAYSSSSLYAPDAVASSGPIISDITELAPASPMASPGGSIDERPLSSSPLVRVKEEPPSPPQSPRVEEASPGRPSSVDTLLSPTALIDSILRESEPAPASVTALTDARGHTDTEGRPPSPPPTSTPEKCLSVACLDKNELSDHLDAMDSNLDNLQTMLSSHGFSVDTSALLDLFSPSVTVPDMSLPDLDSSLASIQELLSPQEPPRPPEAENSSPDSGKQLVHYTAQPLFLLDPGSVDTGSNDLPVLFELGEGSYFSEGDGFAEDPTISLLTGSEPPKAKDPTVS
Transcription factor Sp1 (Homo sapiens), sequence (P08047 whole entry, looked up): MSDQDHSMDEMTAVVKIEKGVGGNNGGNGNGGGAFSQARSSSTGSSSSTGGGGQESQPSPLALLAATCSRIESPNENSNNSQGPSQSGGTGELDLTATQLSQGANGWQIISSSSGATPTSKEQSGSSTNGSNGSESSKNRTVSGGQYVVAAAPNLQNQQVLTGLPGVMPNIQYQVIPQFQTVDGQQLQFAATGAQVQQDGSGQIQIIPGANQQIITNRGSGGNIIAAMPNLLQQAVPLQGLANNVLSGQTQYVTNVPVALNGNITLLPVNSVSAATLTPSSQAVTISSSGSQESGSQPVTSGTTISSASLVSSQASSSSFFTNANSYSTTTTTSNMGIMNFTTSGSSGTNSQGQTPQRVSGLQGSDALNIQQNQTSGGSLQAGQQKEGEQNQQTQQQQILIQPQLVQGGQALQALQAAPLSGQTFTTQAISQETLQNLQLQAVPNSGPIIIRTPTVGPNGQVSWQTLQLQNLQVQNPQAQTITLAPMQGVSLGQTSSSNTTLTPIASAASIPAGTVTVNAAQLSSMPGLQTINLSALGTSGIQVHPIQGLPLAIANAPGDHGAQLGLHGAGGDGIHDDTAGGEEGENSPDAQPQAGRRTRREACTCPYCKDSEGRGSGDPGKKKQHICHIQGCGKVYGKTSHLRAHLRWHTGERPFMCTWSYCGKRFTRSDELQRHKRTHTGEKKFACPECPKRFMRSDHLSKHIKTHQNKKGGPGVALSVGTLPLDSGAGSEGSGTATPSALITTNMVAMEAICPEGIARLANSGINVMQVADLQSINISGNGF
Signal transducer and activator of transcription 3 (Homo sapiens), sequence (P40763 whole entry, looked up): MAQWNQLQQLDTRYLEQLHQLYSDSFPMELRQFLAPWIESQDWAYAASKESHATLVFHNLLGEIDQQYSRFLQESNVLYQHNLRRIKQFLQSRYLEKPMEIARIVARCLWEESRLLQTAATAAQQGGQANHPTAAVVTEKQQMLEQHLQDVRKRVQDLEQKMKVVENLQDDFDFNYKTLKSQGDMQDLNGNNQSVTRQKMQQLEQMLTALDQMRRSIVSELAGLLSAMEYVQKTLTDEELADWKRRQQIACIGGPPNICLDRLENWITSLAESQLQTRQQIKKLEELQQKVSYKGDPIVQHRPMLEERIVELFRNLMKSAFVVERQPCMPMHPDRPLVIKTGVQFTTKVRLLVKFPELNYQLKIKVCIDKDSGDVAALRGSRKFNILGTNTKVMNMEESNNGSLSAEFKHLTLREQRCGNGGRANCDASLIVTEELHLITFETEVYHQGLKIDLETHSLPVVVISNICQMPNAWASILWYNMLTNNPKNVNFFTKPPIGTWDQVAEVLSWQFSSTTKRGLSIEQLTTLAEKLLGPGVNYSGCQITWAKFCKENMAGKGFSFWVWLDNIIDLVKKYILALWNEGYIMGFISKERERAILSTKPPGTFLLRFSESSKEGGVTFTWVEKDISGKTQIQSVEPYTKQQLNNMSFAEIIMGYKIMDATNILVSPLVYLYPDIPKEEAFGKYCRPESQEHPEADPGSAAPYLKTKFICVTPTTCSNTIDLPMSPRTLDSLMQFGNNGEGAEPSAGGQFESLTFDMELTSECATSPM
Estrogen receptor (Homo sapiens), sequence (P03372 whole entry, looked up, the tested form may be a part): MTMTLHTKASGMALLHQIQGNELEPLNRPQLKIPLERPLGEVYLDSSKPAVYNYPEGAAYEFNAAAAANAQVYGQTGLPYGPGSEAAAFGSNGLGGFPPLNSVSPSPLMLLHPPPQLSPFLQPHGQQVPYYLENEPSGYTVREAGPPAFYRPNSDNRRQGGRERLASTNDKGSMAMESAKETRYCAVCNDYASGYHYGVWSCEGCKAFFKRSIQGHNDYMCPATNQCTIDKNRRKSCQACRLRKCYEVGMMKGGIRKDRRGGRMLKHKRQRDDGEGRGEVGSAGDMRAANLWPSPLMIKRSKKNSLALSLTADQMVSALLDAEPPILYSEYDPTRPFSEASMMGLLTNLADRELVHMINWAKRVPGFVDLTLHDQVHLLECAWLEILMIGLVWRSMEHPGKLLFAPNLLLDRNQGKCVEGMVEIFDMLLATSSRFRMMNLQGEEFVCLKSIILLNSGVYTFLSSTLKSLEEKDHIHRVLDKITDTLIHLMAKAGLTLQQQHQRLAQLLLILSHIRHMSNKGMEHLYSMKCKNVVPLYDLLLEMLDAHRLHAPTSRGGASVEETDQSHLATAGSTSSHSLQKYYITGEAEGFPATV
Hepatocyte nuclear factor 6 (Homo sapiens), sequence (Q9UBC0 whole entry, looked up, the tested form may be a part): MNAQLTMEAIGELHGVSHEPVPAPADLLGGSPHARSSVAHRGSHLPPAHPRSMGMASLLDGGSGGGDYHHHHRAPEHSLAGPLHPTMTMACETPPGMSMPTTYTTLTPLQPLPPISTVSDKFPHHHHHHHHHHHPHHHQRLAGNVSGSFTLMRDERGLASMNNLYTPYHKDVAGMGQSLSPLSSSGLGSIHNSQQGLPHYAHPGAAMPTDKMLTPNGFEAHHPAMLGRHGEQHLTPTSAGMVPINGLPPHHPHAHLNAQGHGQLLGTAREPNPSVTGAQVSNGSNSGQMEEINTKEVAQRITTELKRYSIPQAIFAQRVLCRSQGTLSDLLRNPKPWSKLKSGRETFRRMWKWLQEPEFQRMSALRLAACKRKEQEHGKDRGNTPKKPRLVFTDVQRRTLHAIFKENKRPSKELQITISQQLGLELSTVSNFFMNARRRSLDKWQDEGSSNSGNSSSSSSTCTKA
Nuclear receptor subfamily 1 group I member 3 (Homo sapiens), sequence (Q14994 whole entry, looked up, the tested form may be a part): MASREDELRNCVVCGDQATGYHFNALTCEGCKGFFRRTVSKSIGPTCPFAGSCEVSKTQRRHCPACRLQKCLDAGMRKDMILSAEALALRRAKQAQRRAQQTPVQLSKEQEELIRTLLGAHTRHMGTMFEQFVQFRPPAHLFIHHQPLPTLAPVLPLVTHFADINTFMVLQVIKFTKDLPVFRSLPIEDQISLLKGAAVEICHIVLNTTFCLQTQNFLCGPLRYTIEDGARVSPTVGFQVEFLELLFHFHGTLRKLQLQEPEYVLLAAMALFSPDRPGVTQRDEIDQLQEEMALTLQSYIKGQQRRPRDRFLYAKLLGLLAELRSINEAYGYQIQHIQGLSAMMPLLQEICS

O=c1[nH]c(=O)n(Cl)c(=O)n1Cl
outcome [1]: inactive | outcome [2]: inactive | outcome [3]: inactive | outcome [4]: inactive | outcome [5]: inactive | AC50 [6]: 52.5 µM (active) | outcome [6]: inactive | outcome [7]: inactive | outcome [8]: inactive | outcome [9]: inactive | outcome [10]: inactive | outcome [11]: inactive | outcome [12]: inactive | outcome [13]: inactive | outcome [14]: inactive

O=C(Cc1ccccc1)OCCc1ccccc1
outcome [1]: inactive | outcome [2]: inactive | outcome [3]: inactive | outcome [4]: inactive | outcome [5]: inactive | outcome [6]: inactive | outcome [15]: inactive | outcome [16]: inactive | outcome [7]: inactive | outcome [8]: inactive | outcome [9]: inactive | outcome [10]: inactive | outcome [11]: inactive | outcome [12]: inactive | outcome [13]: inactive | AC50 [14]: 115 µM (active) | outcome [17]: inactive | outcome [18]: inactive

ClCCN1CCOCC1
outcome [1]: inactive | outcome [2]: inactive | outcome [3]: inactive | outcome [4]: inactive | outcome [6]: inactive | outcome [15]: inactive | outcome [16]: inactive | outcome [7]: inactive | outcome [8]: inactive | outcome [9]: inactive | outcome [10]: inactive | outcome [11]: inactive | outcome [12]: inactive | outcome [13]: inactive | outcome [14]: inactive | outcome [17]: inactive | outcome [18]: inactive

CCOP(=S)(OCC)Oc1ccc(Cl)cc1Cl
outcome [1]: inactive | outcome [2]: inactive | outcome [3]: inactive | outcome [19]: inactive | outcome [5]: inactive | AC50 [6]: 3.82 µM (active) | outcome [15]: inactive | outcome [16]: inactive | outcome [7]: inactive | outcome [8]: inactive | outcome [9]: inactive | outcome [10]: inactive | outcome [11]: inactive | outcome [12]: inactive | outcome [13]: inactive | outcome [14]: inactive | AC50 [17]: 13.9 µM (active) | outcome [20]: inactive

Clc1ccc(C(Cl)(Cl)Cl)cn1
outcome [1]: inactive | outcome [2]: inactive | outcome [3]: inactive | outcome [4]: inactive | outcome [5]: inactive | AC50 [6]: 14.1 µM (active) | outcome [15]: inactive | outcome [16]: inactive | outcome [7]: inactive | outcome [8]: inactive | outcome [9]: inactive | outcome [10]: inactive | outcome [11]: inactive | outcome [12]: inactive | outcome [13]: inactive | outcome [14]: inactive | outcome [18]: inactive

O=C(NC(=O)c1c(F)cccc1F)Nc1cc(Cl)c(F)c(Cl)c1F
outcome [1]: inactive | outcome [2]: inactive | outcome [3]: inactive | outcome [19]: inactive | outcome [5]: inactive | AC50 [6]: 20.2 µM (active) | outcome [15]: inactive | outcome [16]: inactive | outcome [7]: inactive | outcome [8]: inactive | outcome [9]: inactive | outcome [10]: inactive | outcome [11]: inactive | outcome [12]: inactive | outcome [13]: inactive | outcome [14]: inactive | outcome [17]: inactive | outcome [20]: inactive

Cc1cc(C)cc(C)c1
outcome [1]: inactive | outcome [2]: inactive | outcome [3]: inactive | outcome [4]: inactive | outcome [5]: inactive | outcome [6]: inactive | outcome [16]: inactive | outcome [7]: inactive | outcome [8]: inactive | outcome [9]: inactive | outcome [10]: inactive | outcome [11]: inactive | outcome [12]: inactive | outcome [13]: inactive | outcome [14]: inactive

CCN(CC)C(=O)C(Cl)=C(C)OP(=O)(OC)OC
outcome [1]: inactive | outcome [2]: inactive | outcome [3]: inactive | outcome [4]: inactive | outcome [5]: inactive | AC50 [6]: 11.3 µM (active) | outcome [15]: inactive | outcome [16]: inactive | outcome [7]: inactive | outcome [8]: inactive | outcome [9]: inactive | outcome [11]: inactive | outcome [12]: inactive | outcome [13]: inactive | outcome [14]: inactive | outcome [17]: inactive
